# The sample as a whole holds a higher share of hits than the screen did.
# KDM5B inh: Primary screen for KDM5B Histone Demethylases FDH-coupled qHTS; Lysine-specific demethylase 5B (Homo sapiens), Q9UGL1; KDM5B demethylase, FDH-coupled NADH fluorescence (FDH is formaldehyde dehydrogenase); Potency, µM (series often up to 57.7 µM), usual class: inhibitors; 2.6% of 220,000 active; AID 1347165, 2019; active means well fitted inhibition curve with a large enough effect; further: nearly all actives have a fitted effect of over 70% in size
#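 KDM5BΔAP (200 nM final) in 50 mM HEPES pH 7.5, 0.01% Tween-20 was preincubated 10 min at RT with compound over a concentration range. Substrate mix (H3K4me3 12.5 µM, α-KG 25 µM, Fe²⁺, ascorbate, NAD⁺, FDH) was added, and NADH fluorescence change over 30 min gave dose-response curves.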
# Hits are given with their value; – = inactive.
SMILES,KDM5B inh
Cc1noc(C)c1[S+](=O)([O-])N1CCC2(CC1)CNC(=O)c1ccccc1O2,–
CCc1ccccc1NC(=O)c1nn(-c2ccccc2)c(=O)c2ccccc12,–
CC(Oc1ccccc1Cl)C(=O)NC(c1ccccc1)c1ccccc1 (stereo unspecified),–
c1ccc(Nc2cnc3ccc(N4CCOCC4)nn23)cc1,–
CCC(NCc1ccc(C(N)=O)cc1)c1ccc(Cl)cc1 (stereo unspecified),–
O=c1c2nc(-c3cccc(O)c3)ccc2ncn1Cc1ccccn1,–
O=C(/C=C/c1c(Cl)cccc1Cl)c1ccc(OC(F)F)cc1,–
CCCNC(=O)Cc1csc2nc(C)c(-c3cc(C)n(-c4cc(Cl)ccc4C)n3)c(=O)n12,28µM
Cc1ccccc1CN1CCc2ncc(C(=O)Nc3ccccc3)n2CC1,–
O=C(O)c1ccc(N2CCOCC2)nc1,–
CCCCc1ccc(NC(=O)Cn2ccn(-c3ccc(OC)cc3)c2=O)cc1,–
COCCn1c(SC(C)C(=O)c2ccc(Br)cc2)nnc1-c1cccc(C)c1 (stereo unspecified),–
CCc1nc(C)cc(-c2cc(OC)c(OC)c(OC)c2)n1,25µM
O=C(COc1ccccc1F)Nc1ccc2c(=O)c3cccc(F)c3oc2c1,–
Cc1cc(C)c(C#N)c(SCC(F)(F)F)n1,–
COc1ccc(-c2cc(N3CCCN(C(=O)c4ccccc4)CC3)n[nH]2)cc1,–
CCOC(=O)N1CCC(NC(=O)c2cnn3c(C)c(Cc4ccccc4)c(C)nc23)CC1,–
COc1ccc(CCC(=O)N2CCC[C@H]2c2nc(-c3ccc(OC)c(OC)c3)no2)cc1,–
CN(C(=O)COC(=O)c1ccccc1-c1nc2ccccc2s1)C1CCCCC1,–
CC(=O)NCc1cccs1,–
O=C1CCSc2c1cccc2C(=O)Nc1ccc(F)c(Cl)c1,–
CCOc1ccc(C(CC(=O)Nc2ccc(C)cc2C)N2Cc3ccccc3C2=O)cc1OC (stereo unspecified),–
Cc1noc(C)c1CC(=O)N1CCCC2(C1)Nc1cccnc1NC2=NCc1ccccc1 (stereo unspecified),28µM
O=C(c1ccccc1)N1CCCC2(C1)C(=NC1CCCC1)NC(=O)N2c1cccnc1 (stereo unspecified),–
CC1=C[C@@H](CNC(=O)NC(C)C)[C@H](C(C)C)C[C@H]1Cc1nnc(-c2ccccc2F)o1,–
SMILES,KDM5B inh
COc1cccc(-c2cc3c(=O)n(CCNC(=O)c4cccnc4)ccn3n2)c1,–
O=C(O)CCS(=O)(=O)Cc1cccc(Br)c1,–
COc1ccccc1-c1nc2cnccn2c1NCCC(=O)Nc1cc(F)ccc1F,28µM
COc1ccc(C(=O)C(C)Sc2nnc3ccccn23)cc1OC (stereo unspecified),–
CCCN1C=C(OC(=O)c2ccc(OC)cc2)c2ccccc2S1(=O)=O,–
CNC(=O)c1cc(NC(=O)C2CCC2)cc2nc(C)ccc12,32µM
CCOc1ccccc1CN1CCCN(S(=O)(=O)c2ccccc2)CCC(=O)NCC1,–
COc1ccc(C2Cn3nnc(-c4noc(-c5cccc(Cl)c5)n4)c3CO2)cc1 (stereo unspecified),–
Cc1cccc(-c2cc(C(=O)NCc3ccccn3)c3ccccc3n2)c1,–
COc1ccc(NC(=O)Cn2c(N3CCC(C)CC3)nc(C)cc2=O)cc1,–
COc1cc(CNC(=O)c2ccc3c(c2)NC(=O)CS3)ccc1OCc1ccccc1,–
Cc1[nH]c2ccccc2c1C(=O)COC(=O)CNS(=O)(=O)/C=C/c1ccccc1,–
COc1ccc(Cl)cc1-c1nc(-c2nnn3c2COC(c2ccc(C)cc2)C3)no1 (stereo unspecified),–
COc1ccc(C(=O)N2CCN(c3nc4cccnc4o3)CC2)cc1C#N,–
N#Cc1ccc(C(=O)N2CCC3(CC2)CN(c2ncccn2)CC3CO)cc1 (stereo unspecified),22µM
O=C(NCc1ccncc1)c1nc2c(o1)CCN(Cc1ccc3[nH]ccc3c1)CC2,–
COc1ccc(NC(=O)c2ccc(NC(=O)C3CC3)cc2)cc1,–
CC(C)(C)NC(=O)c1cccc(NC(=O)c2cccnc2)c1,–
CC(C)c1noc([C@@H]2C[C@@H](O)CN2Cc2cc3ccccc3o2)n1,40µM
OC[C@H]1CN(Cc2ccc(-n3ccnc3)cc2)C[C@H]1CN1CCCCC1,–
O=C(NCc1cccnc1)c1cc(-c2ccccc2F)cc2c1OCCN2Cc1cccnc1,28µM
Cc1ccccc1C(=O)N1CCc2nc(C3CC3)nc(-c3ccc(O)cc3)c2CC1,–
COc1ccc(C(=O)Nc2ccc(-c3noc([C@@H]4CCCN4Cc4ccc(Cl)cc4)n3)cn2)cc1,32µM
O=C1CCCCC(Cc2ccccc2)(C(=O)N2CCc3ccccc3C2)N1 (stereo unspecified),–
Cc1cc(S(=O)(=O)Nc2ccc(Cl)c(C(F)(F)F)c2)sc1C(=O)O,–
SMILES,KDM5B inh
O=C(CSCc1ccccc1Br)Nc1cccc(F)c1,–
COc1ccc(C(=O)NNC(=O)CCC(=O)Nc2ccc(C)cc2C)cc1,–
COc1ccc(-c2cc(=O)c3cc(OCC(=O)Nc4ccccc4)ccc3o2)cc1,–
O=C(NC1CCCC1)c1ccc(-c2ccc(N3CCSCC3)nc2)cc1,28µM
CCCN1C(CC(C)C)=NS(=O)(=O)c2cc(NC(=O)c3cccs3)ccc21,–
O=C(NCc1cccnc1)[C@@H]1C[C@@H](c2ccc(F)cc2)N(CCOc2ccccc2)C1,–
Cc1noc(C)c1-c1cc2cc(C(C)C)oc2c(NC2CCN(C)CC2)n1,–
CN1CCOc2c(C(=O)NCCc3cnc[nH]3)cc(-c3ccccc3F)cc21,32µM
CSc1nc(C)c(CCC(=O)NC(c2ccc(Cl)cc2)C(C)C)c(C)n1 (stereo unspecified),–
Cc1nc(N2CCC(C(=O)NCCC3=CCCCC3)CC2)cc(C(F)(F)F)n1,–
Cc1ccc(-c2cc(C(=O)N3CCOCC3)c3ccccc3n2)s1,–
CC(=O)Nc1ccc(CN2CCC[C@H]2c2nc(-c3ccnc(N4CCC(C(N)=O)CC4)c3)no2)cc1,32µM
CC(C)CC(=O)NN,–
COCC1CN(C2CCC2)CC12CCN(C(=O)COc1ccc(F)cc1)CC2 (stereo unspecified),10µM
CN(C)CCN1C(c2ccccc2)=CC(=C(C#N)C#N)C2=C1CCCC2,–
CCCC1NC(=O)N(Cc2ncc(-c3ccc(Cl)cc3)o2)C1=O (stereo unspecified),–
N#Cc1cccc(-c2cn3c(n2)N(C(=O)Cc2ccsc2)CCC3)c1,31.6µM
Cc1ccc(C)c(OCc2ccc(-c3nc(C#N)c(N4CCC(C(N)=O)CC4)o3)o2)c1,–
Cc1cc(NC(=O)CNc2cc(S(=O)(=O)N3CCOCC3)ccc2N2CCCCC2)no1,–
CC(=O)c1sc(-c2cccc(F)c2)nc1C,–
COc1cc(OC)cc(C(=O)Nc2ccc3oc(=O)ccc3c2)c1,–
O=C1N(c2ccccc2)c2ccccc2C12CCN(Cc1cncs1)C2 (stereo unspecified),–
COc1ccc(-c2ccc(C#N)c(SCC(=O)Nc3cc(OC)ccc3OC)n2)cc1,–
COc1ccc(Cl)cc1C(=O)NCc1nnc2c(-c3nc(C(C)C)no3)cccn12,–
CCOc1ccccc1CN1CCN(C(=O)c2ccccn2)CC1CCO (stereo unspecified),20µM
COc1ccc(-c2noc([C@@H]3CCCN3C(=O)c3ccco3)n2)cc1OC,–
CCCCc1ncc(-c2c(-c3ccccc3)ncn2CCCn2ccnc2)[nH]1,–

# Bioassay records deposited in PubChem by National Center for Advancing Translational Sciences (NCATS).
